Test results: PubChem BioAssay AID504336 (NMMLSC, 2011)
The source made the active and inactive calls.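 The calls were made as follows: active = compounds whose GFP signal falls below 65% of the DMSO control level; inconclusive = fewer than 70 yeast cells counted in the well; inactive = the rest.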

Assay: TOR branch reporter RPL19A-GFP response – cell-based, S. cerevisiae, third cherry pick, flow cytometry, confirmation (AID 504336);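 also: median GFP fluorescence of all gated yeast cells by flow cytometry; ratio of well median fluorescence to plate mean of DMSO wells with DMSO = 100%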
Conditions: S. cerevisiae RPL19A-GFP strain, 3 h, at 10 µM, active compounds read low

GFP response relative to DMSO, inactive:
O=C(Nc1nc(-c2ccccn2)cs1)c1ccccc1-n1cnnn1 98.8%
O=C(Nc1ccccc1Cl)ON=C1c2ccccc2-c2ccccc21 102%
Cc1ccc(-c2cc(C(F)F)nc(S(C)(=O)=O)n2)cc1 96.2%
C/C(=C\C(=O)c1ccc(Cl)cc1)Nc1ccc(Br)cc1 100%
Cc1nc(Nc2ccc(Cl)cc2)c(C#N)c(=O)[nH]1 102%
COC(=O)c1cc(=O)c2cccc(OC)c2[nH]1 101%
CCCC(=O)Nn1cnc2c(c1=O)C1(CCCCC1)Cc1ccccc1-2 103%
O=C(/C=C/Nc1cccc(O)c1)c1ccccc1 98.8%
CC(=O)Nn1cnc2c(c1=O)C1(CCCCC1)Cc1ccccc1-2 99.1%
Cn1c(NCCO)nc2c(c1=O)C1(CCCCC1)Cc1ccccc1-2 103%
Cc1ccc(Nc2nc(N)[nH]c(=O)c2N=O)cc1 102%
Cc1ccc(NC(=O)O/N=C2\CCCCC2c2ccc([N+](=O)[O-])cc2[N+](=O)[O-])cc1 (configuration not stated) 102%
COc1cccc(N/C(C)=C/C(=O)c2ccc(Br)cc2)c1 101%
CC(=O)C(Cl)C(=O)Nc1ccccc1 (configuration not stated) 98.8%
CNc1nc(N)c([N+](=O)[O-])c(Nc2ccccc2OC)n1 103%
CCN(CC)C(=O)Oc1cc(=O)n(C)c2ccccc12 99.8%
CCC(C)Nc1nc(N)c([N+](=O)[O-])c(Nc2ccccc2OC)n1 (configuration not stated) 105%
